# Data as given in PMC11995724, “Antibiotic target discovery by integrated phenotypic and activity-based profiling of electrophilic fragments” (Cell chemical biology, 2025).
# Screen size: about 3,200 compounds; about 110 (3.4%) showed an effect of 50% or more. Only a selection was taken, and strong results are over-represented in it overall.
# Test system: T1, V. cholerae SAD30
# T1 construct: SAD30
# Set-up: species or system S. aureus MSSA476 (TSB) or V. cholerae SAD30 (LB); 384-well bacterial growth screen at 25 uM, OD600 relative to DMSO control
# Conditions: relative growth, OD600, LB; 25 µM; inhibitor
row,Structure (SMILES),% of control remaining [%]
1,"O=C(CCl)Cc1c(F)cccc1Cl [10-D20, 1-chloro-3-(2-chloro-6-fluorophenyl)propan-2-one]",36.1582
2,"C=CC(=O)NCCn1cc(Cl)c(C(F)(F)F)n1 [2-F03, N-{2-[4-chloro-3-(trifluoromethyl)-1H-pyrazol-1-yl]ethyl}prop-2-enamide]",108.106
3,"COc1cc2c(cc1NC(=O)C(C)Cl)oc1ccccc12 (stereo not drawn) [6-G09, 2-chloro-N-{4-methoxy-8-oxatricyclo[7.4.0.0,2,7]trideca-1(9),2(7),3,5,10,12-hexaen-5-yl}propanamide]",55.9674
4,"O=C(CCl)Cc1cc(Cl)cc(Cl)c1 [10-I15, 1-chloro-3-(3,5-dichlorophenyl)propan-2-one]",20.7286
5,"CCS(=O)(=O)N1CCc2cc(C(=O)CCl)ccc21 [10-E18, 2-chloro-1-[1-(ethanesulfonyl)-2,3-dihydro-1H-indol-5-yl]ethan-1-one]",27.8979
6,"O=C1C=CC(=O)N1CCc1ccccc1 [10-E20, 1-(2-phenylethyl)-2,5-dihydro-1H-pyrrole-2,5-dione]",27.5862
7,"Cc1cc(C=C(C#N)C(=O)Nc2nccs2)cc(C)c1O [9-D13, 2-cyano-3-(4-hydroxy-3,5-dimethylphenyl)-N-(1,3-thiazol-2-yl)prop-2-enamide]",84.7723
8,"CC(C)(C)c1ccc(CC(=O)CCl)cc1 [10-G19, 1-(4-tert-butylphenyl)-3-chloropropan-2-one]",116.579
9,"O=C(CCl)c1ccc(F)cc1F [10-I18, 2-chloro-1-(2,4-difluorophenyl)ethan-1-one]",22.7547
10,"O=C1C=CC(=O)N1c1cc(C(F)(F)F)ccc1Cl [10-G09, 1-[2-chloro-5-(trifluoromethyl)phenyl]-2,5-dihydro-1H-pyrrole-2,5-dione]",26.3394
11,"O=C(CCl)N1CCCCc2ccc([N+](=O)[O-])cc21 [5-I18, 2-chloro-1-(8-nitro-2,3,4,5-tetrahydro-1H-1-benzazepin-1-yl)ethan-1-one]",94.3154
12,"C=CC(=O)NC(CO)c1ccnn1C (stereo not drawn) [2-D17, N-[2-hydroxy-1-(1-methyl-1H-pyrazol-5-yl)ethyl]prop-2-enamide]",92.203
13,"O=C(Cc1cccc(F)c1)N1CCSSCC1 [10-L21, 1-(1,2,5-dithiazepan-5-yl)-2-(3-fluorophenyl)ethan-1-one]",98.8116
14,"O=C(CCl)Cc1ccc(F)c(F)c1 [10-O17, 1-chloro-3-(3,4-difluorophenyl)propan-2-one]",19.3259
15,"CC(Cl)C(=O)N(C)C[C@@H]1C[C@H](F)CN1c1ccnc(N(C)C)n1 (stereo partly drawn) [7-K16, 2-chloro-N-{[(2S,4S)-1-[2-(dimethylamino)pyrimidin-4-yl]-4-fluoropyrrolidin-2-yl]methyl}-N-methylpropanamide]",71.1052
16,"O=C(CCl)NCCS(=O)(=O)N1CCc2ccccc21 [6-H04, 2-chloro-N-[2-(2,3-dihydro-1H-indole-1-sulfonyl)ethyl]acetamide]",103.138
17,"Cc1cc(C(=O)CCl)c(C)n1CCc1ccccc1 [10-B18, 2-chloro-1-[2,5-dimethyl-1-(2-phenylethyl)-1H-pyrrol-3-yl]ethan-1-one]",95.3828
18,"O=C(CCl)N1N=C(c2ccc(Cl)cc2)CC1c1ccco1 (stereo not drawn) [5-L04, 2-chloro-1-[3-(4-chlorophenyl)-5-(furan-2-yl)-4,5-dihydro-1H-pyrazol-1-yl]ethan-1-one]",105.748
19,"Cc1ccc(Sc2ccc(NC(=O)CCl)cc2)cc1C [4-G03, 2-chloro-N-{4-[(3,4-dimethylphenyl)sulfanyl]phenyl}acetamide]",107.311
20,"Cc1ccc(-n2c(C)cc(C(=O)CCl)c2C)cc1C [10-B14, 2-chloro-1-[1-(3,4-dimethylphenyl)-2,5-dimethyl-1H-pyrrol-3-yl]ethan-1-one]",97.5648
21,"C=CC(=O)NCc1cnc(-c2ccc(C(F)(F)F)cc2)s1 [1-C13, N-({2-[4-(trifluoromethyl)phenyl]-1,3-thiazol-5-yl}methyl)prop-2-enamide]",68.9088
22,"O=C(CCl)NC(c1ccccc1)C1CCCC1 (stereo not drawn) [6-O18, 2-chloro-N-[cyclopentyl(phenyl)methyl]acetamide]",92.0656
23,"C=CC(=O)NCc1ccno1 [1-O07, N-[(1,2-oxazol-5-yl)methyl]prop-2-enamide]",86.846
24,"O=C(CCl)NC(c1cc(F)ccc1F)C(F)F (centres unmarked) [7-F22, 2-chloro-N-[1-(2,5-difluorophenyl)-2,2-difluoroethyl]acetamide]",92.5161

row,Structure (SMILES),% of control remaining [%]
1,"COc1ccc([N+](=O)[O-])cc1NC(=O)C(C)Cl (centres unmarked) [5-N14, 2-chloro-N-(2-methoxy-5-nitrophenyl)propanamide]",92.6342
2,"C=CC(=O)N1CCC[C@H]1C(=O)Nc1cccc(C)n1 [1-B10, (2S)-N-(6-methylpyridin-2-yl)-1-(prop-2-enoyl)pyrrolidine-2-carboxamide]",90.0393
3,"C#CCN1C(=O)C=CC1=O [10-F09, 1-(prop-2-yn-1-yl)-2,5-dihydro-1H-pyrrole-2,5-dione]",15.1179
4,"Cc1nc(C#N)c(N2CCN(C(=O)CCl)CC2)o1 [5-L18, 5-[4-(2-chloroacetyl)piperazin-1-yl]-2-methyl-1,3-oxazole-4-carbonitrile]",96.3329
5,"C=CC(=O)NCCc1csc(C)n1 [1-D13, N-[2-(2-methyl-1,3-thiazol-4-yl)ethyl]prop-2-enamide]",86.9955
6,"N#CC(=Cc1ccc(Cl)cc1Cl)C(=O)Nc1nccs1 [9-H19, 2-cyano-3-(2,4-dichlorophenyl)-N-(1,3-thiazol-2-yl)prop-2-enamide]",79.4697
7,"CC(C)c1ccc(CCNC(=O)CCl)cc1 [6-I16, 2-chloro-N-{2-[4-(propan-2-yl)phenyl]ethyl}acetamide]",91.9139
8,"COc1ccc(N2C(=O)C=CC2=O)c([N+](=O)[O-])c1 [10-L11, 1-(4-methoxy-2-nitrophenyl)-2,5-dihydro-1H-pyrrole-2,5-dione]",30.3916
9,"CCN(CC)c1ccc(NC(=O)CCl)cc1 [6-N10, 2-chloro-N-[4-(diethylamino)phenyl]acetamide]",90.5489
10,"CSc1ccccc1NC(=O)C(C)Cl (centres unmarked) [4-M12, 2-chloro-N-[2-(methylsulfanyl)phenyl]propanamide]",94.8889
11,"Cn1nc(C(F)(F)F)cc1CN(C(=O)CCl)C1CCCC1 [5-C16, 2-chloro-N-cyclopentyl-N-{[1-methyl-3-(trifluoromethyl)-1H-pyrazol-5-yl]methyl}acetamide]",89.1037
12,"CC(NC(=O)CCl)c1ccc2c(c1)CCCC2 (stereo not drawn) [4-B03, 2-chloro-N-[1-(5,6,7,8-tetrahydronaphthalen-2-yl)ethyl]acetamide]",113.867
13,"CC(Cl)C(=O)Nc1ccc(F)c(Cl)c1 (centres unmarked) [4-A04, 2-chloro-N-(3-chloro-4-fluorophenyl)propanamide]",99.7196
14,"Cc1cc(C(=O)CCl)c(C)n1Cc1ccc(F)cc1 [10-N17, 2-chloro-1-{1-[(4-fluorophenyl)methyl]-2,5-dimethyl-1H-pyrrol-3-yl}ethan-1-one]",95.5387
15,"COCC(C)n1c(C)cc(C=C(C#N)C(=O)NS(C)(=O)=O)c1C (stereo not drawn) [8-B04, 2-cyano-N-methanesulfonyl-3-[1-(1-methoxypropan-2-yl)-2,5-dimethyl-1H-pyrrol-3-yl]prop-2-enamide]",81.6451
16,"Cc1cc(C(=O)CCl)c(C)n1-c1ccc(C(F)(F)F)cc1 [10-J14, 2-chloro-1-{2,5-dimethyl-1-[4-(trifluoromethyl)phenyl]-1H-pyrrol-3-yl}ethan-1-one]",98.4999
17,"COc1ccccc1CNC(=O)C(C)Cl (centres unmarked) [5-M21, 2-chloro-N-[(2-methoxyphenyl)methyl]propanamide]",101.376
18,"C=CC(=O)N1CCCC(c2nn(C)cc2C(N)=O)C1 (stereo not drawn) [1-D07, 1-methyl-3-[1-(prop-2-enoyl)piperidin-3-yl]-1H-pyrazole-4-carboxamide]",92.9746
19,"Cn1ccc(C(=O)CCl)c1 [10-D08, 2-chloro-1-(1-methyl-1H-pyrrol-3-yl)ethan-1-one]",103.176
20,"CC(Cl)C(=O)NC(=O)Nc1ccccc1 (centres unmarked) [5-I21, 3-(2-chloropropanoyl)-1-phenylurea]",104.066
21,"C=CC(=O)Nc1cnn(C2CCCC2)c1 [3-O21, N-(1-cyclopentyl-1H-pyrazol-4-yl)prop-2-enamide]",106.734
22,"COc1cccc([C@H]2C[C@H](N(C)C(=O)C(C)Cl)C2)c1 (stereo partly drawn) [6-B17, 2-chloro-N-methyl-N-[(1r,3r)-3-(3-methoxyphenyl)cyclobutyl]propanamide]",89.6388
23,"C=CC(=O)Nc1cc(NC(=O)c2ccc([N+](=O)[O-])o2)ccc1F [3-J04, N-[4-fluoro-3-(prop-2-enamido)phenyl]-5-nitrofuran-2-carboxamide]",-0.1875
